From the supplement of paper PMC8728848
The entries come from a sample that favours the strongest signals as a whole.

Key:
Test in all cases: glycan array binding signal (z-score within array); higher = stronger binding
Settings in all cases: glycan notation: IUPAC condensed, linker removed
[1] = target: GlcA(b1-3)GlcNAc
Method in brief: (§1)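 Glycan array data came from 3228 arrays in the Consortium for Functional Glycomics database, and only arrays with an available protein sequence were kept. Glycan names were put into IUPAC-condensed notation, and columns mapping to the same glycan were averaged. The binding signal is a within-array Z-score, averaged across arrays of one protein sequence run at different concentrations or buffers and across linkers. A negative Z-score can be read as non-binding.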

[2] = target: GlcNAc(b1-2)Man(a1-3)[GlcNAc(b1-2)Man(a1-6)]Man(b1-4)GlcNAc(b1-4)[Fuc(a1-6)]GlcNAc
Method in brief: as §1

[3] = target: GlcNAc(b1-2)[GlcNAc(b1-4)]Man(a1-3)[GlcNAc(b1-4)][GlcNAc(b1-2)Man(a1-6)]Man(b1-4)GlcNAc(b1-4)GlcNAc
Method in brief: as §1

[4] = target: GlcNAc(b1-2)[GlcNAc(b1-6)]Man(a1-6)[GlcNAc(b1-2)Man(a1-3)][GlcNAc(b1-4)]Man(b1-4)GlcNAc(b1-4)GlcNAc
Method in brief: as §1

[5] = target: GlcNAc(b1-4)GlcNAc(b1-4)GlcNAc
Method in brief: as §1

[6] = target: GlcNAc(b1-4)[GlcNAc(b1-6)]GalNAc
Method in brief: as §1

[7] = target: Kdn(a2-3)Gal(b1-3)GalNAc
Method in brief: as §1

[8] = target: Kdn(a2-3)Gal(b1-4)GlcNAc
Method in brief: as §1

[9] = target: Kdn(a2-6)Gal(b1-4)GlcNAc
Method in brief: as §1

[10] = target: Neu5Ac(a2-3)Gal(b1-3)GalNAc(b1-4)[Neu5Ac(a2-8)Neu5Ac(a2-3)]Gal(b1-4)Glc
Method in brief: as §1

[11] = target: Neu5Ac(a2-3)Gal(b1-3)GlcNAc(b1-3)GalNAc
Method in brief: as §1

[12] = target: Neu5Ac(a2-3)GalNAc
Method in brief: as §1

[13] = target: Neu5Ac(a2-6)Gal
Method in brief: as §1

[14] = target: Neu5Ac(a2-6)Gal(b1-4)GlcNAc(b1-2)Man(a1-3)[Man(a1-6)]Man(b1-4)GlcNAc(b1-4)GlcNAc
Method in brief: as §1

[15] = target: Neu5Ac(a2-6)Gal(b1-4)GlcNAc6S
Method in brief: as §1

[16] = target: Neu5Ac(a2-6)GalNAc(b1-4)GlcNAc
Method in brief: as §1

[17] = target: Neu5Ac(a2-8)Neu5Ac
Method in brief: as §1

[18] = target: Neu5Gc(a2-6)Gal(b1-4)GlcNAc
Method in brief: as §1

[19] = target: Neu5Gc(b2-6)Gal(b1-4)GlcNAc
Method in brief: as §1

[20] = target: Fuc(a1-2)Gal(b1-3)GlcNAc(b1-2)Man(a1-3)[Fuc(a1-2)Gal(b1-3)GlcNAc(b1-2)Man(a1-6)]Man(b1-4)GlcNAc(b1-4)GlcNAc
Method in brief: as §1

[21] = target: Fuc(a1-2)Gal(b1-3)GlcNAc(b1-3)Gal(b1-4)Glc
Method in brief: as §1

[22] = target: Fuc(a1-2)Gal(b1-3)GlcNAc(b1-3)[Fuc(a1-3)[Gal(b1-4)]GlcNAc(b1-6)]Gal(b1-4)Glc
Method in brief: as §1

[23] = target: Fuc(a1-2)Gal(b1-3)[Fuc(a1-4)]GlcNAc(b1-2)Man(a1-3)[Fuc(a1-2)Gal(b1-3)[Fuc(a1-4)]GlcNAc(b1-2)Man(a1-6)]Man(b1-4)GlcNAc(b1-4)GlcNAc
Method in brief: as §1

[24] = target: Fuc(a1-2)Gal(b1-4)Glc
Method in brief: as §1

[25] = target: Fuc(a1-2)Gal(b1-4)GlcNAc(b1-2)[Fuc(a1-2)Gal(b1-4)GlcNAc(b1-4)]Man(a1-3)[Fuc(a1-2)Gal(b1-4)GlcNAc(b1-2)Man(a1-6)]Man(b1-4)GlcNAc(b1-4)GlcNAc
Method in brief: as §1

[26] = target: Fuc(a1-2)Gal(b1-4)[Fuc(a1-3)]GlcNAc(b1-3)GalNAc
Method in brief: as §1

[27] = target: Fuc(a1-2)[Gal(a1-3)]Gal(b1-3)GlcNAc
Method in brief: as §1

[28] = target: Fuc(a1-2)[Gal(a1-3)]Gal(b1-4)GlcNAc
Method in brief: as §1

[29] = target: Fuc(a1-2)[GalNAc(a1-3)]Gal(b1-3)GlcNAc(b1-2)Man(a1-3)[Fuc(a1-2)[GalNAc(a1-3)]Gal(b1-3)GlcNAc(b1-2)Man(a1-6)]Man(b1-4)GlcNAc(b1-4)[Fuc(a1-6)]GlcNAc
Method in brief: as §1

[30] = target: Fuc(a1-2)[GalNAc(a1-3)]Gal(b1-4)GlcNAc
Method in brief: as §1

[31] = target: Fuc(a1-2)[GalNAc(a1-3)]Gal(b1-4)GlcNAc(b1-2)Man(a1-3)[Fuc(a1-2)[GalNAc(a1-3)]Gal(b1-4)GlcNAc(b1-2)Man(a1-6)]Man(b1-4)GlcNAc(b1-4)GlcNAc
Method in brief: as §1

[32] = target: Fuc(a1-3)[Gal3S(b1-4)]GlcNAc6S
Method in brief: as §1

[33] = target: Gal(a1-3)Fuc(a1-2)Gal(b1-4)GlcNAc(b1-3)[Gal(a1-3)Fuc(a1-2)Gal(b1-4)GlcNAc(b1-6)]GalNAc
Method in brief: as §1

[34] = target: Gal(a1-3)Gal(b1-4)GlcNAc
Method in brief: as §1

[35] = target: Gal(a1-3)[Gal(a1-4)]Gal(b1-4)GlcNAc
Method in brief: as §1

[36] = target: Gal(a1-4)Gal(b1-4)Glc
Method in brief: as §1

[37] = target: Gal(a1-4)Gal(b1-4)GlcNAc
Method in brief: as §1

[38] = target: Gal(a1-4)Gal(b1-4)GlcNAc(b1-3)Gal(b1-4)Glc
Method in brief: as §1

[39] = target: Gal(b1-3)GlcNAc(b1-2)[Gal(b1-3)GlcNAc(b1-6)]Man(a1-6)[Gal(b1-3)GlcNAc(b1-2)Man(a1-3)]Man(b1-4)GlcNAc(b1-4)GlcNAc
Method in brief: as §1

[40] = target: Gal(b1-3)GlcNAc(b1-3)Gal(b1-4)GlcNAc
Method in brief: as §1

[41] = target: Gal(b1-4)Gal
Method in brief: as §1

[42] = target: Gal(b1-4)Glc6S
Method in brief: as §1

[43] = target: Gal(b1-4)GlcNAc(b1-3)Gal(b1-4)GlcNAc
Method in brief: as §1

[44] = target: Gal(b1-6)Gal
Method in brief: as §1

[45] = target: Gal3S(b1-4)[Fuc(a1-3)]Glc6S
Method in brief: as §1

[46] = target: Gal4S(b1-4)GlcNAc
Method in brief: as §1

[47] = target: Gal6S(b1-4)Glc
Method in brief: as §1

[48] = target: GalNAc(b1-3)Gal
Method in brief: as §1

[49] = target: GalNAc(b1-4)Gal(b1-4)Glc
Method in brief: as §1

[50] = target: Glc(b1-4)Glc
Method in brief: as §1

[51] = target: Glc(b1-6)Glc
Method in brief: as §1

[52] = target: GlcNAc(a1-6)Gal(b1-4)GlcNAc
Method in brief: as §1

[53] = target: GlcNAc(b1-2)[GlcNAc(b1-4)]Man(a1-3)[GlcNAc(b1-4)][GlcNAc(b1-2)[GlcNAc(b1-6)]Man(a1-6)]Man(b1-4)GlcNAc(b1-4)GlcNAc
Method in brief: as §1

[54] = target: GlcNAc(b1-4)Gal(b1-4)GlcNAc
Method in brief: as §1

[55] = target: Man(a1-2)Man(a1-3)[Man(a1-2)Man(a1-6)]Man(a1-6)[Man(a1-2)Man(a1-2)Man(a1-3)]Man(b1-4)GlcNAc(b1-4)GlcNAc
Method in brief: as §1

[56] = target: Man(a1-3)[Man(a1-6)]Man(a1-6)[Man(a1-2)Man(a1-3)]Man(b1-4)GlcNAc(b1-4)GlcNAc
Method in brief: as §1

[57] = target: Neu5Ac(a2-3)Gal(b1-3)GalNAc(b1-3)Gal(a1-4)Gal(b1-4)Glc
Method in brief: as §1

[58] = target: Neu5Ac(a2-3)Gal(b1-4)GlcNAc(b1-6)[Neu5Ac(a2-3)Gal(b1-3)]GalNAc
Method in brief: as §1

[59] = target: Neu5Ac(a2-3)Gal(b1-4)[Fuc(a1-3)]GlcNAc(b1-3)Gal
Method in brief: as §1

[60] = target: Neu5Ac(a2-3)Gal(b1-4)[Fuc(a1-3)]GlcNAc(b1-3)GalNAc
Method in brief: as §1

[61] = target: Neu5Ac(a2-6)Gal(b1-4)GlcNAc(b1-2)Man(a1-3)[Neu5Ac(a2-6)Gal(b1-4)GlcNAc(b1-2)Man(a1-6)]Man(b1-4)GlcNAc(b1-4)GlcNAc
Method in brief: as §1

[62] = target: Neu5Ac(a2-6)Gal(b1-4)GlcNAc(b1-3)Gal(b1-4)GlcNAc(b1-3)Gal(b1-4)GlcNAc
Method in brief: as §1

[63] = target: Neu5Ac9Ac(a2-3)Gal(b1-4)GlcNAc
Method in brief: as §1

B1: SEX4 (Arabidopsis thaliana), Q944A8 (protein)
chain: TQAMGAVLTYRHELGMNYNFIRPDLIVGSCLQTPEDVDKLRKIGVKTIFCLQQDPDLEYFGVDISSIQAYAKKYSDIQHIRCEIRDFDAFDLRMRLPAVVGTLYKAVKRNGGVTYVHCTAGMGRAPAVALTYMFWVQGYKLMEAHKLLMSKRSCFPKLDAIRNATIDILTGLKRKTVTLTLKDKGFSRVEISGLDIGWGQRIPLTLGKGTGFWILKRELPEGQFEYKYIIDGEWTHNEAEPFIGPNKDGHTNNYAKVVDDPTSVDGTTRERLSSEDPELLEEERSKLIQFLETCSEAEV
glycan array binding signal (z-score) [1]: 16 | glycan array binding signal (z-score) [2]: 3.1 | glycan array binding signal (z-score) [3]: 0.008 | glycan array binding signal (z-score) [4]: -0.06 | glycan array binding signal (z-score) [5]: -0.388 | glycan array binding signal (z-score) [6]: -0.489 | glycan array binding signal (z-score) [7]: 0.126 | glycan array binding signal (z-score) [8]: 0.514 | glycan array binding signal (z-score) [9]: -0.36 | glycan array binding signal (z-score) [10]: 0.161 | glycan array binding signal (z-score) [11]: 2.39 | glycan array binding signal (z-score) [12]: -0.529 | glycan array binding signal (z-score) [13]: -0.496 | glycan array binding signal (z-score) [14]: 2.32 | glycan array binding signal (z-score) [15]: 2.46 | glycan array binding signal (z-score) [16]: -0.017 | glycan array binding signal (z-score) [17]: -0.065 | glycan array binding signal (z-score) [18]: 0.489 | glycan array binding signal (z-score) [19]: -0.09

B2: DCL-1 (Homo sapiens), Q8IX05 (protein)
chain: MLRAALPALLLPLLGLAAAAVADCPSSTWIQFQDSCYIFLQEAIKVESIEDVRNQCTDHGADMISIHNEEENAFILDTLKKQWKGPDDILLGMFYDTDDASFKWFDNSNMTFDKWTDQDDDEDLVDTCAFLHIKTGEWKKGNCEVSSVEGTLCKTAIPYKRKYLSDNHILISALVIASTVILTVLGAIIWFLYKKHSDSRFTTVFSTAPQSPYNEDCVLVVGEENEYPVQFD
glycan array binding signal (z-score) [20]: 0.687 | glycan array binding signal (z-score) [21]: -0.715 | glycan array binding signal (z-score) [22]: 0.156 | glycan array binding signal (z-score) [23]: -0.488 | glycan array binding signal (z-score) [24]: 0.028 | glycan array binding signal (z-score) [25]: -0.471 | glycan array binding signal (z-score) [26]: 1.87 | glycan array binding signal (z-score) [27]: 3.01 | glycan array binding signal (z-score) [28]: -0.77 | glycan array binding signal (z-score) [29]: -0.151 | glycan array binding signal (z-score) [30]: -0.734 | glycan array binding signal (z-score) [31]: 0.221 | glycan array binding signal (z-score) [32]: -0.491 | glycan array binding signal (z-score) [33]: 0.69 | glycan array binding signal (z-score) [34]: 0.709 | glycan array binding signal (z-score) [35]: -0.245 | glycan array binding signal (z-score) [36]: -0.289 | glycan array binding signal (z-score) [37]: 0.053 | glycan array binding signal (z-score) [38]: -0.496 | glycan array binding signal (z-score) [39]: 2.22 | glycan array binding signal (z-score) [40]: -0.606 | glycan array binding signal (z-score) [41]: -0.028 | glycan array binding signal (z-score) [42]: 0.595 | glycan array binding signal (z-score) [43]: 2.35 | glycan array binding signal (z-score) [44]: -0.915 | glycan array binding signal (z-score) [45]: 0.532 | glycan array binding signal (z-score) [46]: -0.14 | glycan array binding signal (z-score) [47]: 0.156 | glycan array binding signal (z-score) [48]: -0.083 | glycan array binding signal (z-score) [49]: -0.041 | glycan array binding signal (z-score) [50]: -0.786 | glycan array binding signal (z-score) [51]: -0.407 | glycan array binding signal (z-score) [52]: 6.83 | glycan array binding signal (z-score) [53]: 0.126 | glycan array binding signal (z-score) [54]: -0.427 | glycan array binding signal (z-score) [55]: 2.43 | glycan array binding signal (z-score) [56]: 10.6 | glycan array binding signal (z-score) [57]: 3.04 | glycan array binding signal (z-score) [11]: -0.021 | glycan array binding signal (z-score) [58]: 0.223 | glycan array binding signal (z-score) [59]: 0.066 | glycan array binding signal (z-score) [60]: 5.12 | glycan array binding signal (z-score) [61]: 0.079 | glycan array binding signal (z-score) [62]: -1.67 | glycan array binding signal (z-score) [63]: 2.38
